High-throughput results (PubChem)
HCMV inh: human cytomegalovirus inhibition. HFF cells, HCMV-luciferase reporter, 72 h; active compounds read low. activity change, negative = inhibition, % at 57.5 µM. 4.5% of 410,000 active. AID 1259415; in the data active means activity change below about -60%; inconclusive means no clear call, values can overlap the other calls; inactive means above about -39%
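Steps: HFFs plated, 16 h 37C; compounds added; HCMV-luciferase added to MOI 1 PFU/cell; 72 h 37C; OneGlo reagent, 5 min room temperature; luminescence read, normalized to controls.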
Lassa entry inh: Lassa virus entry inhibition. Lassa virus pseudotype entry inhibition, cell reporter. Potency, µM (series often up to 37.9 µM), most hits filed as inhibitors. 1.2% of 300,000 active. AID 540256; calls by dose curve; tested in HEK293 cells; further: nearly all actives have a fitted effect of over 50% in size
VACV Venus inh: vaccinia inhibition (Venus reporter); Vaccinia virus Venus reporter expression, fluorescence; Potency, µM (highest dose often 36.5 µM), usual class: inhibitors; 0.46% of 330,000 active; calls by dose curve; tested in A549 cells; further: nearly all actives have a fitted effect of over 30% in size
VACV mCherry inh: vaccinia inhibition (mCherry reporter). Vaccinia virus mCherry reporter infection, fluorescence. Potency, µM (doses to about 36.5 µM), usual class: inhibitors. 0.63% of 310,000 active; calls by dose curve; tested in A549 cells; further: nearly all actives have a fitted effect of over 35% in size
Marburg entry inh: Marburg virus entry inhibition. 1.8% of 300,000 active. Potency, µM (titrated, usually from 37.8 µM), hits mostly inhibitors. Marburg virus pseudotyped entry inhibition, cell reporter; calls by dose curve; tested in HEK293 cells
FMDV inh: blocks foot and mouth disease virus | FMDV antiviral cell-based qHTS | Potency, µM (doses to about 57.9 µM), hits mostly inhibitors | 1.2% of 410,000 active | AID 1159524; calls by dose curve; tested in HEK293T cells; further: read-out not given here; nearly all actives have a fitted effect of over 45% in size
Each line names hits and unclear results; the compound was inactive in the other large screens; ! = not active in a repeat. Only some compounds are listed: those with a hit (about 6.5% of all), similar ones and a draw of the others.

COc1cccc(/C=N/Nc2nc3ccccc3[nH]2)c1OC	Lassa entry inh inconclusive, Marburg entry inh inconclusive
O=[N+]([O-])c1ccc2cn(-c3ccccc3)nc2c1	HCMV inh -68, Marburg entry inh inconclusive
COc1cc2cc(-c3ccc(O)cc3O)nc(C)c2cc1OC	HCMV inh -96.8, Lassa entry inh inconclusive, Marburg entry inh inconclusive
O=C(O)c1ccccc1-c1c2ccc(=O)cc-2oc2cc(O)ccc12	Lassa entry inh 28µM, Marburg entry inh 35µM (no result: HCMV inh, VACV Venus inh, VACV mCherry inh, FMDV inh)
O=C(CSCc1ccc(Cl)cc1)N/N=C/c1ccccc1	none (no result: VACV Venus inh, VACV mCherry inh)
N#CCc1ccc(NC(=O)/C=C/c2ccc([N+](=O)[O-])o2)cc1	Lassa entry inh 7.9µM, VACV Venus inh inconclusive, VACV mCherry inh 7.1µM, Marburg entry inh inconclusive, FMDV inh inconclusive (no result: HCMV inh)
Cc1cccc(-n2ncc(C(=O)NCc3ccco3)c2C2CCN(C(=O)OC(C)(C)C)CC2)c1	Lassa entry inh inconclusive (no result: Marburg entry inh)
COc1ccc(NC(=O)C2CCN(C3=NS(=O)(=O)C(c4ccc(C)c(C)c4)=C3C)CC2)c(OC)c1	none (no result: Marburg entry inh)
CCOc1ccc(NS(=O)(=O)c2c(C)nc3sc(C)c(C)n3c2=O)cc1	none (no result: Marburg entry inh)
Cc1ccc(-c2csc(N(CCO)CCCn3c(C(F)(F)F)nc4ccccc43)n2)cc1	HCMV inh -64, VACV Venus inh inconclusive, FMDV inh inconclusive (no result: Lassa entry inh, Marburg entry inh)
CCN(CC)CCOc1ccc2c(c1)C(=NO)c1cc(OCCN(CC)CC)ccc1-2	Lassa entry inh 10.3µM, VACV Venus inh 3.55µM, VACV mCherry inh 8.91µM, Marburg entry inh 2.59µM (no result: FMDV inh)
O=C(c1ccc2c(c1)OCO2)C1CCCN(Cc2cc(F)ccc2-n2cccn2)C1 (configuration not stated)	Marburg entry inh inconclusive
COc1ccc(N2C(=O)CCSC23C(=O)N(Cc2ccc(F)cc2)c2ccccc23)cc1Cl (configuration not stated)	Lassa entry inh inconclusive, VACV Venus inh inconclusive, VACV mCherry inh inconclusive (no result: Marburg entry inh)
O=C(N/N=C/c1ccccn1)c1cc(-c2ccncc2)nc2ccccc12	Lassa entry inh inconclusive, VACV mCherry inh inconclusive, Marburg entry inh inconclusive
CCOc1ccc2nc(C)cc(Nc3cccc([N+](=O)[O-])c3)c2c1	HCMV inh -97.0, Lassa entry inh inconclusive, VACV Venus inh inconclusive, VACV mCherry inh 11.2µM, Marburg entry inh inconclusive
N#Cc1ncc(-c2ccc3c(c2)OCCOCCOCCOCCO3)nc1C#N	HCMV inh -73, Lassa entry inh inconclusive, Marburg entry inh inconclusive, FMDV inh 40µM
C=CCn1c(N)cc(=O)nc1SC(C)C(=O)Nc1ccc(C(=O)OCC)cc1 (configuration not stated)	none
CCN1C=CC(=C2C(=O)c3ccccc3C2=O)C=C1	HCMV inh -89, Lassa entry inh 0.65µM, Marburg entry inh 1.8µM, FMDV inh 4.5µM (no result: VACV Venus inh, VACV mCherry inh)
Cc1ccccc1NC(=O)c1nc(S(C)(=O)=O)ncc1Cl	HCMV inh -99.4, FMDV inh inconclusive (no result: Lassa entry inh, VACV Venus inh, VACV mCherry inh, Marburg entry inh)
O=C(CSc1nnnn1C1CC1)N1CCN(Cc2ccccc2F)CC1	HCMV inh -69 (no result: Lassa entry inh, VACV Venus inh, VACV mCherry inh, Marburg entry inh)
COC(=O)c1c(NC(=O)COC(=O)Cn2cnc3ccccc32)sc(C)c1C	none
COc1ccc(CNCCC(c2ccc3c(c2)OCO3)c2ccccc2OC)cc1 (configuration not stated)	HCMV inh -106, Lassa entry inh inconclusive, VACV Venus inh inconclusive, VACV mCherry inh inconclusive, Marburg entry inh inconclusive
O=C(N/N=C/c1ccco1)c1cc(-c2cccc(Br)c2)nc2ccccc12	HCMV inh -63, Lassa entry inh inconclusive, VACV mCherry inh inconclusive, Marburg entry inh inconclusive
Cc1ccc(-c2nc3ccccc3o2)cc1NC(=O)c1cccc2c(Cl)cccc12	VACV Venus inh inconclusive, VACV mCherry inh inconclusive, Marburg entry inh inconclusive
CC1(C)Cc2c(C#N)c(SCC(=O)c3ccccc3)nc(N3CCOCC3)c2CS1	Lassa entry inh 18µM
O=C1NC(Cc2ccc(O)cc2)c2nc3ccc(Br)cc3c(=O)n2-c2cc3ccccc3cc21 (configuration not stated)	HCMV inh -94, VACV Venus inh inconclusive, VACV mCherry inh inconclusive, FMDV inh inconclusive (no result: Lassa entry inh, Marburg entry inh)
COc1cccc2sc(N(Cc3cccnc3)C(=O)C3CCCCC3)nc12	Lassa entry inh inconclusive (no result: Marburg entry inh)
Cc1ccc(-c2cc(C(=O)NCCCN3CCOCC3)c3ccccc3n2)cc1C	HCMV inh -92.1 (no result: Lassa entry inh)
Cc1ccc(C)c(CN2C(=O)c3ccccc3S(=O)(=O)c3ccc(C(=O)N4CCN(c5ccccn5)CC4)cc32)c1	HCMV inh -71, Lassa entry inh inconclusive, Marburg entry inh inconclusive
O=C(c1c[nH]c2ccccc12)N1CCOCC1	none
Cc1ccc(-c2cc(C(=O)N/N=C/c3ccc([N+](=O)[O-])o3)c3ccccc3n2)o1	Lassa entry inh inconclusive, VACV Venus inh inconclusive, VACV mCherry inh inconclusive, Marburg entry inh inconclusive
CCc1c(C)nc2nncn2c1NCc1ccc(Cl)cc1	HCMV inh -69.2, VACV Venus inh inconclusive, Marburg entry inh inconclusive, FMDV inh inconclusive
COc1ccc(C2Nc3ccc(NC(C)=O)cc3C(=O)N2Cc2cccc(Cl)c2)cc1COc1ccc(NC(C)=O)cc1 (configuration not stated)	none (no result: HCMV inh, Lassa entry inh, Marburg entry inh, FMDV inh)
O=C(N/N=C/c1cccnc1)c1cc(-c2ccc(Cl)cc2)nc2ccccc12	none (no result: Lassa entry inh, VACV Venus inh, VACV mCherry inh, Marburg entry inh)
COc1ccc2c(c1)C(=NNc1ccc(C(=O)O)cc1)c1cc(OC)ccc1-2	VACV Venus inh inconclusive, VACV mCherry inh inconclusive (no result: Lassa entry inh, Marburg entry inh)
CC(=O)Nc1ccc(NC(=O)CSc2nc3ccccc3nc2N2CCOCC2)cc1	Lassa entry inh inconclusive
COc1ccc(C(CCNCc2ccc(N(C)C)cc2)c2ccccc2)cc1 (configuration not stated)	Lassa entry inh inconclusive, VACV mCherry inh inconclusive, Marburg entry inh inconclusive
COc1cccc(C(=O)Nc2sc3c(c2C(=O)O)CCCC3)c1	Lassa entry inh 10µM, VACV Venus inh inconclusive, VACV mCherry inh inconclusive, Marburg entry inh 11.2µM
CN1CCC2(CC1)[C@H]1CN(C)CC=C1C(C#N)=C(N)C2(C#N)C#N	none (no result: HCMV inh, Lassa entry inh, VACV Venus inh, VACV mCherry inh, FMDV inh)
Cc1ccc(NC(=O)Cn2c(O)c(N=NC(=O)c3cc4ccccc4cc3O)c3ccccc32)cc1	HCMV inh -101, Lassa entry inh inconclusive, Marburg entry inh inconclusive
Cc1ccc(NC(=O)Cn2c(O)c(N=NC(=O)c3ccncc3)c3ccccc32)cc1	Marburg entry inh inconclusive (no result: HCMV inh)
CC(C)C1=Nc2nc(N)nn2C(=O)C1	none (no result: HCMV inh, Lassa entry inh, VACV Venus inh, VACV mCherry inh, FMDV inh)
CCOC(=O)c1c(NC(=O)COC(=O)Cn2cnc3ccccc32)sc(C)c1C	VACV Venus inh inconclusive, VACV mCherry inh 10µM
N#CC(c1ccc(Cl)cc1)c1ccc(Cl)nn1 (configuration not stated)	HCMV inh -82, Marburg entry inh inconclusive
CC1C=CC(C(C2C(=O)CC(C)(C)CC2=O)C2C(=O)CC(C)(C)CC2=O)S1 (configuration not stated)	none (no result: HCMV inh, Lassa entry inh, VACV Venus inh, VACV mCherry inh, FMDV inh)
Cc1cc(Nc2ccc(C)c(C)c2)c2ccccc2n1	HCMV inh -63.3, VACV mCherry inh inconclusive, Marburg entry inh 3.16µM
Cc1cccc(NC(=O)/C(C#N)=C/c2cn(CC(=O)NCc3ccco3)c3ccccc23)c1	HCMV inh -63.1, Marburg entry inh inconclusive
Cc1nn(-c2ccc3nnc(C)n3n2)c(C)c1CCC(=O)Nc1ccc(OC(F)(F)F)cc1	Lassa entry inh inconclusive (no result: Marburg entry inh)
COc1cccc(C2CC3C(=O)C=CC2N3Cc2ccccc2)c1 (configuration not stated)	HCMV inh -97, Marburg entry inh inconclusive, FMDV inh inconclusive
CCOC(=O)OC[C@H]1O[C@H](c2cc(C)cc(C)c2)C=C[C@@H]1OC(=O)OCC	none (no result: HCMV inh, Lassa entry inh, VACV Venus inh, VACV mCherry inh, FMDV inh)
CCN(CC)S(=O)(=O)c1cccc(S(=O)(=O)c2cccc(S(=O)(=O)N(CC)CC)c2)c1	HCMV inh -68.6, Lassa entry inh inconclusive, Marburg entry inh inconclusive (no result: VACV Venus inh, VACV mCherry inh)
O=[N+]([O-])c1ccc2c(c1)ncn2-c1ccccc1	HCMV inh -70, Lassa entry inh inconclusive
